PubChem BioAssay (NCI)
This is part of a sample that, as a whole, favours compounds with a hit. Of some 83,000 tested, about 20% had one in any assay.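 A percent growth of 40 corresponds to 60% growth inhibition; 0 means no net growth; -100 means all cells died. Active threshold: below 10.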 A number with no mark means an inactive call. Activity calls are given as the source filed them.

The molecules below were run on SW-620 colon (assay: NCI-60 one-dose screen, 48 h (100 = growth as untreated, 0 = no growth, -100 = all killed)). Conditions: 10 µM unless noted.
Description: Growth inhibition of the SW-620 human tumor cell line is measured as a screen for anti-cancer activity. Cells are grown in 96 well plates and exposed to the test compound for 48 hours. Compounds are tested at a single concentration, which is 10^-5 M for most compounds. The reported endpoint is percent growth (GI% or GIPRCNT), where numbers from 0 - 100% represent growth inhibition, and numbers from -100% - 0 represent cell death. For example, a value of 40 represents 60% growth inhibition. A value of 0 means no net growth occurred over the course of the experiment. A value of -40 indicates 40% of cells at the beginning of the experiment died by the end of the experiment. A value of -100 means all cells are dead at the end of the experiment.
NCI-60 Human Tumor Cell Lines Screen was performed using the standard one-dose NCI protocol, which is described in more detail at https://dtp.cancer.gov/discovery_development/nci-60/default.htm.
Compounds with GIPRCNT values below 10 were considered active. Activity score was based on GIPRCNT using the following formula: […]
Score is 0 for GIPRCNT values of 100 or above, 50 for GIPRCNT values of 0, and 100 for GIPRCNT values of -100.
Molecule O=C(Cn1nnc2ccccc21)N/N=C/c1ccccc1F has a growth of 96.7%.
For N#Cc1c(N2CCOCC2)nc(=S)[nH]c1-c1ccccc1, the growth was 82.1%.
Cn1cc(C(=O)c2nc(-c3c[nH]c4ccc(Br)cc34)no2)c2cc(Br)ccc21 was tested, and the growth was -2.17% (active).
CC(=O)N(Cc1ccccc1)c1nc2ccc(O)c(CN(C)C)c2s1 showed a growth of 94.7%.
For CC(C)CSc1oc(-c2ccccc2)nc1S(=O)(=O)c1ccccc1, the growth was 97.2%.
Molecule O=C(CCCCNC(=O)c1cc(=O)c(O)co1)Nc1ccccc1 has a growth of 45.8%.
In the case of COc1cc(C(=O)c2c(N)ncn2-c2ccccc2)cc(OC)c1OC, the growth is reported as 88.1%.
For CCCCCCOC(=O)CC1=C(C)/C(=C/c2[nH]c(-c3ccc[nH]3)cc2OC)N=C1C, the growth was -74% (active).
With CCNc1nc(-c2ccc(F)cc2)c(C#N)c(=O)n1C the growth was 69.3%.
O=C(c1ccc(F)c(Cl)c1)N1c2ccccc2Sc2ccccc21 gave a growth of 33.9%.
Nc1c(C(=O)O)cc(Cl)cc1[N+](=O)[O-] was tested, and the growth was 99.5%.
Work on CCCCCCC(CCCC)COC(=O)c1ccc(Cl)cc1 (stereo not given) yielded a growth of 109%.
In the case of N#Cc1nc(-c2ccc(F)cc2)oc1S(=O)(=O)N1CCN(c2ccc(F)cc2)CC1, the growth is reported as 19%.
Work on O=C1Nc2ccccc2C2c3cccn3-c3ccccc3N12 (stereo not given) yielded a growth of 49.6%.
COc1cccc(OC)c1Oc1c(-c2nc3ccccc3s2)c(C)nn1-c1ccccc1 was tested, and the growth was 88%.
CN(C)c1ccc(-c2cc(-c3ccc(Nc4nc(Nc5ccc(Cl)cc5)nc(Nc5ccc(Cl)cc5)n4)cc3)nc(N)c2C#N)cc1 was tested, and the growth was 92.8%.
CC1(C)CC[C@]2(C(=O)N3CCOCC3)CC[C@]3(C)C(=CC[C@@H]4[C@@]5(C)C/C(=C/c6ccncc6)C(=O)C(C)(C)[C@@H]5CC[C@]43C)[C@@H]2C1 gave a growth of 10.4%.
Molecule CS(=O)(=O)Cc1cnc(C2OCCO2)s1 has a growth of 113%.
NC(=S)N/N=C/c1cn(-c2ccccc2)nc1-c1cc2ccccc2oc1=O gave a growth of 22.7%.
For CCNCc1ccc(O)c2ncccc12, the growth was 33.1%.
Work on CCOC(=O)Nc1nc2ccc(SCC(C)C)cc2s1 yielded a growth of 33.8%.
For C=C1C(=O)O[C@H]2[C@H]1CC/C(CNC(=O)c1cc3ccccc3[nH]1)=C\CC[C@@]1(C)O[C@@H]21, the growth was -57.4% (active).
O=C(CN1CCN(c2cc3c(cc2F)c(=O)c(C(=O)O)cn3C2CC2)CC1)N/N=C/c1ccncc1 was tested, and the growth was 97.4%.
In the case of CC/C(Cc1ccccc1)=C(\c1ccc(OCCN2CCCCCC2)cc1)c1ccc(OC(=O)NCc2ccccc2)cc1, the growth is reported as 64.5%.
COc1ccccc1-n1c(-c2cc(O)ccc2C)cn2c3c(=O)[nH]c(=O)n(C)c3nc12 was tested, and the growth was 106%.
Cc1cccc(NC(=O)CSc2nc3ccc([N+](=O)[O-])cc3[nH]2)c1 was tested, and the growth was 97.9%.
In the case of CN(Cc1cnc2nc(N)nc(N)c2n1)c1c(Cl)cc(C(=O)NC(CCC(=O)O)C(=O)O)cc1Cl (stereo not given), the growth is reported as 29.1%.
NNC(=S)N/N=C/c1ccccn1 was tested, and the growth was 51.3%.
Cc1cc(C)cc(Nc2ccc([N+](=O)[O-])c(NCCN3CCOCC3)n2)c1 was tested, and the growth was 31%.
With CCOC(=O)/C=C/c1c(C)[nH]c(=O)[nH]c1=O the growth was 56.7%.
In the case of Cc1[nH]c(C(=O)Nc2cccc(OC3CCNCC3)c2)c(Cl)c1Cl, the growth is reported as 0.537% (active).
COc1ccc(C/C(C)=C(/c2ccc(OCCN3CCCCCC3)cc2)c2ccc(OC(=O)NCc3ccccc3)cc2)cc1 gave a growth of 81.4%.
With c1ccc(CCc2ccccc2-c2cc(-c3ccccc3)on2)cc1 the growth was 91%.
For COc1cc(C(=O)C(=O)c2cc(OC)c(O)c(OC)c2)cc(OC)c1O, the growth was 105%.
With O=c1oc2c(cnc3ccccc32)cc1-c1cccs1 the growth was 103%.
For C#CCOc1ccc2ncnc(Nc3cccc(NC(=O)CCl)c3)c2c1, the growth was 33.5%.
For COC(c1ccc2ccccc2c1)C(C)C(F)F (stereo not given), the growth was 106%.
Molecule Cn1c(=O)c2c(c3ccccc31)OC(N)=C(C#N)C21C(=O)c2ccccc2C1=O has a growth of 82.3%.
Work on CCCCCn1sc(=O)n(Cc2ccc(CNC(=O)OCc3ccc4c(Cl)cc(Cl)c(O)c4n3)cc2)c1=O yielded a growth of 58.4%.
Molecule Oc1c(I)cc(-c2nc3ccccc3s2)cc1CN(Cc1ccccn1)Cc1ccccn1 has a growth of 21.3%.
